Experimental data as given in the supplement of paper PMC11732987, “Enantioselective OTUD7B fragment discovery through chemoproteomics screening and high-throughput optimisation” (Communications Chemistry, 2025).

Assays:
Assay in all cases: log2 ratio of Biotin-Ahx-Ub-VS probe labelling (fragment/DMSO); higher = less target engagement (more negative = stronger competition), active = hit call of the paper (q ≤ 0.05, log2 ratio ≤ -1)
Conditions in all cases: compound concentration: 200 uM; treatment time: 3 h
OTUD6B = target: T1, OTUD6B (UniProt Q8N6M0)
T1 sequence (whole entry): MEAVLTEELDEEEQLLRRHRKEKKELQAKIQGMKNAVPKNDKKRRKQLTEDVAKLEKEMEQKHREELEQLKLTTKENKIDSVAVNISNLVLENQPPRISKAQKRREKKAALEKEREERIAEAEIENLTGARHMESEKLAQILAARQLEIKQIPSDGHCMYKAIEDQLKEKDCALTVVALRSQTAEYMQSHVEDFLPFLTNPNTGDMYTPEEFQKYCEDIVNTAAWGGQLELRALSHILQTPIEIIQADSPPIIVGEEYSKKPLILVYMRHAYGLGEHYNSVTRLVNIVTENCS
Procedure, shortened: (§1)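 In triplicate, 495 µg of HEK293T lysate per sample was incubated with fragment at 200 µM or vehicle for 3 h. Biotin-Ahx-Ub-VS was then added to 0.5 µM final for 1 h, and labelled DUBs were captured with NeutrAvidin, digested with LysC and trypsin, and measured by diaPASEF LC-MS/MS. Data are average log2 fragment/vehicle ratios by unpaired t-test from global-median-normalised Spectronaut label-free quantities, restricted to proteins with ≥2 unique peptides.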

OTUD7B = target: T2, OTUD7B (UniProt Q6GQQ9)
T2 sequence (whole entry): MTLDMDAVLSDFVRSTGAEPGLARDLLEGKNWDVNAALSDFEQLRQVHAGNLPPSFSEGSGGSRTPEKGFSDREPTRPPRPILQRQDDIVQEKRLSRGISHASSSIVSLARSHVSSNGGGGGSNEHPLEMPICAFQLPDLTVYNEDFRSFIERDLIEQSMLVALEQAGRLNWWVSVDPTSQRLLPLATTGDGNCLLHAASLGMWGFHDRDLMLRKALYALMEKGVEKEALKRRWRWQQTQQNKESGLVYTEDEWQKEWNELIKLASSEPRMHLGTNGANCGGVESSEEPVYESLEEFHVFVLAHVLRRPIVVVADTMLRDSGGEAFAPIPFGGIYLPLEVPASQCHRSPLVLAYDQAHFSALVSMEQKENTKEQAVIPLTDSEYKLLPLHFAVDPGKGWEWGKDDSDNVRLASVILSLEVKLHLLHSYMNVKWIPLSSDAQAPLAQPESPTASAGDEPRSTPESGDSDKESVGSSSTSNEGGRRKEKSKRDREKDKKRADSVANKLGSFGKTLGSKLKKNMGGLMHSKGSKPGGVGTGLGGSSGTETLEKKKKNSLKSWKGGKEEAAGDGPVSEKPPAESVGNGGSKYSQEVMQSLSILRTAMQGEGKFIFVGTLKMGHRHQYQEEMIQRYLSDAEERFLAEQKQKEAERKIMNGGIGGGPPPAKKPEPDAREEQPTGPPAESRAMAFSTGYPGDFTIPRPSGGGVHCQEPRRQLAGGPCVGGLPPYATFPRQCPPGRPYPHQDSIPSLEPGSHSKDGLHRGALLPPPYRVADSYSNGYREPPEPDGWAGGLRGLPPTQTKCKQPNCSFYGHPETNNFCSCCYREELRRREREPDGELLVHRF
Procedure, shortened: as §1

PRPF8 = PRPF8 (UniProt Q6P2Q9)
Procedure, shortened: as §1

PSMD7 = target: T3, PSMD7 (UniProt P51665)
T3 sequence (whole entry): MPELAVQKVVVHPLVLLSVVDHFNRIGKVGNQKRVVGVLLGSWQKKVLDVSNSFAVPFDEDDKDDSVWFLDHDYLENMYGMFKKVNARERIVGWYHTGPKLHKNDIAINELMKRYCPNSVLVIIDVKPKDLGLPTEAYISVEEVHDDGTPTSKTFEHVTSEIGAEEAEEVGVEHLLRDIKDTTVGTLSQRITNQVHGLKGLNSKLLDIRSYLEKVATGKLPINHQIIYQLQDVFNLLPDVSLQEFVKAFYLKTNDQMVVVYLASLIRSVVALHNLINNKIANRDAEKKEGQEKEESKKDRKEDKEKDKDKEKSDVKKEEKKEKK
Procedure, shortened: as §1

UCHL1 = UCHL1 (UniProt P09936)
Procedure, shortened: as §1

UCHL3 = target: T4, UCHL3 (UniProt P15374)
T4 sequence (whole entry): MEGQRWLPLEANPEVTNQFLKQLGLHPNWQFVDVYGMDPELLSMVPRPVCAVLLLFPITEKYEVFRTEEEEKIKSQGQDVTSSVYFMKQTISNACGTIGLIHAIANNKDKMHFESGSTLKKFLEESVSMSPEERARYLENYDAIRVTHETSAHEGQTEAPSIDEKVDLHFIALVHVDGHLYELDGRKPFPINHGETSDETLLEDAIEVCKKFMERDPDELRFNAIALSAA
Procedure, shortened: as §1

UCHL5 = target: T5, UCHL5 (UniProt Q9Y5K5)
T5 sequence (whole entry): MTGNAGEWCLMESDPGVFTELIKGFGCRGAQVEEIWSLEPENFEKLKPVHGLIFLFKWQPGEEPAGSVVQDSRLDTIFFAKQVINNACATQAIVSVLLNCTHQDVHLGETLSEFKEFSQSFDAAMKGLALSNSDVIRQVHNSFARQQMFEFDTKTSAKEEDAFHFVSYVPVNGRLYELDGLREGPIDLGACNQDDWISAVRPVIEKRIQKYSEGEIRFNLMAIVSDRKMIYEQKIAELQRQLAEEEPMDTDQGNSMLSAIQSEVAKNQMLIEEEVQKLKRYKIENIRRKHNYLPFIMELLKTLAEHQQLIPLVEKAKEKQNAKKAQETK
Procedure, shortened: as §1

USP10 = USP10 (UniProt Q14694)
Procedure, shortened: as §1

USP15 = target: T6, USP15 (UniProt Q9Y4E8)
T6 sequence (whole entry): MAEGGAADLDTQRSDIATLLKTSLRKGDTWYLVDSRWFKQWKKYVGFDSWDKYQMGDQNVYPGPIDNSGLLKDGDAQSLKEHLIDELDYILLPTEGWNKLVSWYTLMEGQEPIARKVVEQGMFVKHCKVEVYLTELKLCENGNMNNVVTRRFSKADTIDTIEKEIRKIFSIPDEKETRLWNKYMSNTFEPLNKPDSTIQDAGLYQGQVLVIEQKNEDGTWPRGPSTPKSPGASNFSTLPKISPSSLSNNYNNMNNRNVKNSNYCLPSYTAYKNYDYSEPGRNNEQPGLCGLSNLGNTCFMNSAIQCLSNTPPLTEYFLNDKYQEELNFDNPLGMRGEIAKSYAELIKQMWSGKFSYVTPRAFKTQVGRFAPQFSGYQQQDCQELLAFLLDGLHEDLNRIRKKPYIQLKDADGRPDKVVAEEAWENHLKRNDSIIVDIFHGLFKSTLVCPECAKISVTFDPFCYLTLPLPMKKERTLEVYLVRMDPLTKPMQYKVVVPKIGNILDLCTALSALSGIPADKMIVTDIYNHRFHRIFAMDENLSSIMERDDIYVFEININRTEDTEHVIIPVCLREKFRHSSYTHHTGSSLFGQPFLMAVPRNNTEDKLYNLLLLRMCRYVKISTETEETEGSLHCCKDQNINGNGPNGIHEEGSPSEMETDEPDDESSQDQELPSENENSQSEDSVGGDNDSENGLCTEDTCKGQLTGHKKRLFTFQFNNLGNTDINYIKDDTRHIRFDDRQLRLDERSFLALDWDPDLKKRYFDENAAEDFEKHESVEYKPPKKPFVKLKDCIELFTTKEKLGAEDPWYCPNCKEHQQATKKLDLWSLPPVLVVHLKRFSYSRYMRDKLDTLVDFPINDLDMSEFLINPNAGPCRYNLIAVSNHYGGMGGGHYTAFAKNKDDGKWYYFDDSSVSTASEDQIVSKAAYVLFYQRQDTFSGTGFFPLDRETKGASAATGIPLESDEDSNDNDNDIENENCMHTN
Procedure, shortened: as §1

USP16 = USP16 (UniProt Q9Y5T5)
Procedure, shortened: as §1

Measured: log2 ratio of Biotin-Ahx-Ub-VS probe labelling

USP10, sequence (Q14694 whole entry): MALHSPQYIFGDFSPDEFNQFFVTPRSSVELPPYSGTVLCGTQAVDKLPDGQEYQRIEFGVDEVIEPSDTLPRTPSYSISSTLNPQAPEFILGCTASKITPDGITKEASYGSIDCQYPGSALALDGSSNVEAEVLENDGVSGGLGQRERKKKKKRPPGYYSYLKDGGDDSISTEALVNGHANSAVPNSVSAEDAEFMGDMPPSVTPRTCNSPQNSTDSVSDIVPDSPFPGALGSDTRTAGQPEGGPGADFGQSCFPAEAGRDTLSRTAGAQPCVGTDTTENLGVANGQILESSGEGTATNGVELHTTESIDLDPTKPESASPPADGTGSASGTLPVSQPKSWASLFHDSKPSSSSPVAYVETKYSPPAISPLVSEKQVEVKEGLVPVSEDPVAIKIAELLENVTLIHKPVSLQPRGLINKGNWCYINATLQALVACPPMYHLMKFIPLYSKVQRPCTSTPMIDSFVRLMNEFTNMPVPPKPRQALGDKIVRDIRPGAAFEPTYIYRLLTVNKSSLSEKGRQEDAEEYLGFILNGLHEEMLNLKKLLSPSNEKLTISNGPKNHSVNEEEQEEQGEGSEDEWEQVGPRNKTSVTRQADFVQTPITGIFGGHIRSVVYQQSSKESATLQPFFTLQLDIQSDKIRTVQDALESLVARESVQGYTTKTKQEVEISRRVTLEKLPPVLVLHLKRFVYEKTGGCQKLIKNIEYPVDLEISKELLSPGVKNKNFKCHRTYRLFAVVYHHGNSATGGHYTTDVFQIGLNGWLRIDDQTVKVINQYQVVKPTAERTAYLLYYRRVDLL
USP16, sequence (Q9Y5T5 whole entry, looked up): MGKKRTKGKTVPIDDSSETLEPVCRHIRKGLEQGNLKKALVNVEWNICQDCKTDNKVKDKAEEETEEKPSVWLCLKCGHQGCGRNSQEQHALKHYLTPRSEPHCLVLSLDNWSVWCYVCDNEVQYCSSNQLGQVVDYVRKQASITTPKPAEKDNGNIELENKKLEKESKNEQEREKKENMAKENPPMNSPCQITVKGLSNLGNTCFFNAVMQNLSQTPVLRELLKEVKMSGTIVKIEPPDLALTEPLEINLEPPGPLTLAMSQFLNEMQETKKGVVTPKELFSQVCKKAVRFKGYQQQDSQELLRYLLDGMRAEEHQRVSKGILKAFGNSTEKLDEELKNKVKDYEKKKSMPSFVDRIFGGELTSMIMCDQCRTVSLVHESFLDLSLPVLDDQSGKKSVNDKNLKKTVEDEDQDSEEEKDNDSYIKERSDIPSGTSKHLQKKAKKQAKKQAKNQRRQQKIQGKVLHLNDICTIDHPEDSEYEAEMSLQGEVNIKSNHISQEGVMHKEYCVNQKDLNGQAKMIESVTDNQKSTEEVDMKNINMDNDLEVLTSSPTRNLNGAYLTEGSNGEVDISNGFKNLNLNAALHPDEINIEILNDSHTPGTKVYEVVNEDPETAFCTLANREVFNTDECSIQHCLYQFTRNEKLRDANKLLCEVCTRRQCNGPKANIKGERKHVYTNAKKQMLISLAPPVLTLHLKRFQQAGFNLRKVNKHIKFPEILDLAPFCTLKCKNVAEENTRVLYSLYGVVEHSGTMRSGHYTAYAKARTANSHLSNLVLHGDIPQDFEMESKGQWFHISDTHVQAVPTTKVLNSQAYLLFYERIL
UCHL1, sequence (P09936 whole entry, looked up): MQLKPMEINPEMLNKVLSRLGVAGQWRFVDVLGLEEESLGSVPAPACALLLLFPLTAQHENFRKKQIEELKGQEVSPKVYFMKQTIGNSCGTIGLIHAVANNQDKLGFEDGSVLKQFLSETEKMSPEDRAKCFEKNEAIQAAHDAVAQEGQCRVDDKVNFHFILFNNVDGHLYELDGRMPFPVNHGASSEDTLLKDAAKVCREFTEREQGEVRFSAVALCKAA

Cc1cccc(NC(=O)[C@@H]2CCCN2C(=O)CCl)n1
active: UCHL1 -1.67
inactive: OTUD6B -0.319 | OTUD7B -0.29 | PRPF8 -0.0295 | PSMD7 -0.254 | UCHL3 -0.737 | UCHL5 -0.436 | USP10 -0.09 | USP15 -0.215 | USP16 -0.0941
